Experimental data published in PubChem BioAssay.

Test: caspase-8 TRAIL sensitization, hit retest, confirmation, cell-based, NB7+caspase-8, with/without TRAIL, luminescence panel (AID 651596)
Settings: NB7 neuroblastoma + caspase-8, without TRAIL, luminescence viability, without TRAIL, mean of runs, at 10 µM

SMILES | activity [%]
CCCN(CC(=O)Nc1ccccc1C)C(=O)CCl | 98.2
Cc1nn(C(C)(C)C)c(C)c1/C=N/OC(=O)Nc1ccc(Cl)cc1 | 91.5
CCn1c(C)cc(C(=O)COC(=O)c2ccccc2[N+](=O)[O-])c1C | 93.3
Cc1noc(-c2ccc(Cl)cc2)c1C(=O)O/N=C(\N)c1ccc(C(C)(C)C)cc1 | 97.5
COCCn1c(C)cc(C(=O)COC(=O)c2ccccc2Br)c1C | 76.5
